MazEF act – activators of E. coli MazEF toxin-antitoxin RNase. P0AE70. FAM/BHQ RNA-DNA oligo cleavage fluorescence, 5 h. activation, % at 20 µM. 0.32% of 350,000 active. AID 504720; in the data active = activation above about 50%
Target sequence (P0AE70 whole entry, looked up): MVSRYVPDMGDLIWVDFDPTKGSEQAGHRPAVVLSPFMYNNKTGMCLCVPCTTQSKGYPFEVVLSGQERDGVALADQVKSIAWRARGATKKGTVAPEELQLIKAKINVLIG
Mtb betalactam – beta-lactam sensitization of Mtb H37Rv | inhibition, % at 25 µM | M. tuberculosis H37Rv growth with meropenem, percent inhibition | AID 434955 | 0.27% of 330,000 active; call rule not given here;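 also: growth measured after seven days incubation then overnight dye step; 0% = bacteria only wells and 100% = bacteria with antibiotic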
FBA Mtb inh – inhibits M. tuberculosis FBA enzyme; purified M. tuberculosis FBA, fluorescence read-out; 2.3% of 360,000 active; inhibition, % at 1 µM; P9WQA3; AID 588726; in the data active = inhibition above about 27%;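 also: 0% = vehicle and 100% = reference inhibitor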
Target sequence (P9WQA3 whole entry, looked up): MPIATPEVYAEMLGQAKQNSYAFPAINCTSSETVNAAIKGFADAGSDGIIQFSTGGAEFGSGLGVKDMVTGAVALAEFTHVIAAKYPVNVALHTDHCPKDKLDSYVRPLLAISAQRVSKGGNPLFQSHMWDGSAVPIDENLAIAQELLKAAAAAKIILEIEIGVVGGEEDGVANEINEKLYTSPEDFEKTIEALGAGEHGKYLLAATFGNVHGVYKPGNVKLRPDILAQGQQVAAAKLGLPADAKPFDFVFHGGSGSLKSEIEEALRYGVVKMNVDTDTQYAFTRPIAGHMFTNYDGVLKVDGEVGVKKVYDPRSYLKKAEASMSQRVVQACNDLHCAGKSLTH
GDH-TPI inh – inhibits GDH-TPI coupling enzymes, artifact for Mtb FBA screen; 1.2% of 360,000 active; inhibition, % at 4.8 µM; AID 588335; GDH-TPI coupled enzyme counterscreen, NADH absorbance;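 also: 0% = DMSO wells and 100% = wells lacking the enzyme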
CCHF vOTU inh-1 – blocks the CCHF virus ovarian tumor domain protease; CCHFV vOTU protease, Pep-AMC fluorescence; inhibition, % at 11.5 µM; 0.55% of 370,000 active; also: 0% = vehicle wells with enzyme and 100% = no enzyme wells
CCHF vOTU inh-2 – confirmation of CCHF virus vOTU protease inhibitors. Recombinant CCHFV vOTU, Pep-AMC fluorescence. shares compounds with CCHF vOTU inh-1. 17% of 1,900 active. inhibition, % at 11.5 µM
Numbers without * were called inactive; u = inconclusive; x = not tested or not shown; ! = not active in a repeat. Compounds with a hit are over-represented: about 4% of the library has one in this group of screens. Rule as the data show it, unless noted: active = inhibition above about 30%; inactive = the rest.

SMILES	MazEF act	Mtb betalactam	FBA Mtb inh	GDH-TPI inh	CCHF vOTU inh-1	CCHF vOTU inh-2
COC(=O)C1=C(C)N(Cc2cccc(C(F)(F)F)c2)C(=NCc2ccc(C(F)(F)F)cc2)NC1c1ccccc1 (stereo not given)	x	x	x	x	13	x
CCCCCCCCN1C(=O)[C@@H](CC(=O)N2CCN(C(=O)C3CC3)CC2)C[C@@]2(C(=O)OC)C1=C[C@H](C(C)(C)C)O[C@@H]2C	x	x	x	x	38*	29
CCC(C)Nc1nc(C)nc2c1nnn2Cc1ccccc1 (stereo not given)	x	x	x	x	-3	x
Cc1cc(C)cc(NC(=O)CN(C)CC(=O)N(CC(C)C)c2c(N)n(CC(C)C)c(=O)[nH]c2=O)c1	5	-5	1	2	35*	-27
CC(=O)c1c(C)[nH]c(C(=O)OCC(=O)Nc2ccc([N+](=O)[O-])cc2Cl)c1C	4	-2	2	5	-4	x
CCC1(CC)NC(=O)N(CC(=O)OC(C)C(=O)Nc2cc([N+](=O)[O-])ccc2OC)C1=O (stereo not given)	5	u	-2	25	30*	-5
Cc1ccc(C)c(N2CCN(C(=O)CCc3nc(-c4ccccc4C)no3)CC2)c1	-10	x	-2	6	36*	4
CCOC(=O)CNC(=O)CSc1nnc(-c2ccccc2)n1CC	x	x	x	x	-8	x
COc1ccc(CNS(=O)(=O)CCNC(=O)c2ccc(OC)cc2)cc1	-5	-3	4	-8	31*	-14
CC1=NN(Cc2ccccc2)C(=O)C1	10	0	1	-7	36*	-19
CCCCCCCCN1C(=O)[C@H](CC(=O)N2CCN(C(=O)c3ccco3)CC2)C[C@@]2(C(=O)OC)CCCCC=C12	x	x	x	x	30*	-2
Cc1ccc(Cl)cc1-c1cc(C(=O)NCc2cc(C(F)(F)F)cc(C(F)(F)F)c2)[nH]n1	x	x	0	-4	33*	-19
O=C(c1ccc2nc(-c3ccco3)c(-c3ccco3)nc2c1)N1CCN(c2ncccn2)CC1	0	4	-7	11	32*	50*
O=C(/C=C/c1ccc(O)cc1)c1ccc(NC2=C(N3CCCCC3)C(=O)c3ccccc3C2=O)cc1	2	96	-7	16	84*	60*
CCOC(=O)[C@]12CCCCC/C=C\1N(Cc1ccc(OC)cc1)C(=O)[C@H]2CC(=O)NCc1cccc(C(F)(F)F)c1	x	x	x	x	21	x
COc1ccc(N/C=C2\CCc3ccccc3C2=O)cc1	-26	82	-7	-3	34*	-12
COc1ccc(/C=C2/C(=O)N(c3ccccc3)N=C2C)cc1Br	-2	3	5	11	74*	0
CCOC(=O)[C@]12CCCC=C1N(CCc1ccc(OC)c(OC)c1)C(=O)[C@H](CC(=O)N1CCCC1)C2	x	x	x	x	33*	-23
CCOC(=O)Nc1nc(-c2ccc(F)cc2F)cs1	0	2	-4	-3	-1	x
COC(=O)[C@]12C[C@H](CC(=O)NCc3cccc4ccccc34)C(=O)N(CCC3=CCCCC3)C1=C[C@H](C1CCCC1)O[C@@H]2C	x	x	x	x	11	x
Cc1c(C(=O)N2CCCC2)sc(NC(=O)c2ccccc2)c1C#N	-4	4	-1	26	-9	x
O=C(c1ccc(Br)o1)N1CCC(c2nc3ccccc3[nH]2)CC1	-1	-4	0	-7	34*	-27
O=C1c2ccccc2C(Nc2ccc(S(=O)(=O)N3CCOCC3)cc2)N1c1ccccn1 (stereo not given)	2	-5	4	5	-7	x
Cn1nnnc1SCC(=O)Nc1ccc(Oc2ccccc2)cc1	1	-1	-2	8	2	x
O=C(NC1CCCCN(Cc2cccc(Cl)c2)C1=O)c1ccc2ccccc2c1 (stereo not given)	x	x	x	x	-1	x
SMILES	MazEF act	Mtb betalactam	FBA Mtb inh	GDH-TPI inh	CCHF vOTU inh-1	CCHF vOTU inh-2
O=C(O)C1=CCC(c2ccc(Cl)c(Cl)c2)N(S(=O)(=O)c2ccc(F)cc2)C1c1cccc(F)c1 (stereo not given)	x	x	x	x	37*	-10
O=C1C2=C(c3ccccc31)[N+](=O)C1CCCCC1N2[O-] (stereo not given)	-3	5	-1	5	57*	29
CCCC(=O)NC(c1ccco1)c1cc(Cl)c2cccnc2c1O (stereo not given)	5	-1	0	0	1	x
COC(=O)C1=C(C)N(Cc2ccccc2C(F)(F)F)C(=NCc2ccc(OC)cc2)NC1c1ccc(F)cc1 (stereo not given)	x	x	x	x	17	x
CCOc1ccc(NC(=O)CN(C)C(=O)c2ccc(C)o2)cc1OCC	4	-2	2	-6	32*	-23
CCCCC[C@@H]1C=C(C(=O)O)[C@H](c2ccc(Cl)c(Cl)c2)N1S(=O)(=O)c1ccc(C)cc1	-3	-8	-1	-2	37*	21
O=C1Nc2ccccc2Nc2ccc([N+](=O)[O-])cc21	5	u	-1	12	38*	27
CC(=O)Oc1ccc(-c2csc(Nc3ccccn3)n2)cc1	0	x	-4	8	42*	-2
NC(=S)N=Nc1c(O)cc(O)c2[nH]c(=O)ccc12	9	x	-4	37*	87*	90*
CCc1ccc([C@@H]2C[C@H]3[C@@H](CN2S(=O)(=O)c2ccc(C)cc2)C(=O)C[C@@H](c2ccc(C)cc2)N3S(=O)(=O)c2ccc(C)cc2)cc1	-9	x	-1	2	34*	-20
CC1=C(/C=C/C(C)=C/C=C/C(C)=C/C(=O)Nc2ccc(O)cc2)C(C)(C)CCC1	7	100	-3	35*	34*!	6
COc1ccc(OC)c(NC(=O)Nc2ccc(O)c3ccccc23)c1	-5	4	5	3	73*	-15
O=C1NC2(CCCCO2)CO1 (stereo not given)	7	-4	0	11	-2	x
C/C(=N\NC(=S)NCc1ccccc1)c1ccc(Cl)s1	-9	-5	3	9	-7	x
CCCCCCCCN1C(=O)[C@@H](CC(=O)NCc2ccc(OC)c(OC)c2)C[C@@]2(C(=O)OC)C1=C[C@H](C(C)C)O[C@@H]2C1CC1	x	x	x	x	38*	11
CCCN(C(=O)Cc1nc(N)n[nH]1)C1(C(=O)Nc2c(C)cccc2C)CCCCC1	2	1	1	-1	39*	-24
C#CCN1CC(N(C)CCOC(=O)c2occ3ccccc23)CS1(=O)=O (stereo not given)	x	x	x	x	15	x
CCN(CC)C(=O)CN(c1cc2c(cc1OC)oc1ccccc12)S(=O)(=O)c1ccc(C)cc1	-4	2	-1	17	30*	-23
N#CC1=C(S)N(c2ccccc2)C(c2ccc(-c3ccc(Cl)c(Cl)c3)o2)NC1=O (stereo not given)	-5	90	-1	13	47*	30*
Cc1ccc(-c2c(NC(=O)Nc3ccc(F)cc3)nc3ncccn23)cc1	x	x	x	x	-10	x
O=C(O)c1ccc(S(=O)(=O)/N=C2\C=C(Nc3ccccc3F)C(=O)c3ccccc32)cc1	5	96	-6	7	122*	103*
COc1ccc(-n2c(SCc3ccc([N+](=O)[O-])cc3)nnc2-c2ccco2)cc1	x	x	x	x	-1	x
COC(=O)CC1OCC=C2CN3CCC45C6=CC(=O)C(=O)C([N+](=O)[O-])=C6NC4C1C2CC35 (stereo not given)	x	x	-1	16	64*	23
CC(C)CN1C(=O)[C@@]2(CC(=O)N(C)C2c2ccccc2)c2cc(-n3cc(CO)nn3)ccc21 (stereo not given in full)	x	x	x	x	-3	x
